The nature of experiment [1]: stimulators of nuclear beta-catenin in C2C12, primary screen, imaging, WNT3A-conditioned medium, mouse C2C12, NPC library (AID 1117326; in the data active means nuclear beta-catenin stimulation mostly above about 4.2%, no sharp cut-off; inactive means mostly below about 10%; further: reference of the scale not given here). As to conditions: stronger effect = higher value.
Experiment [2] is described as follows: stimulators of insulin release from INS-1E, primary screen, cell-based, 5 mM glucose, NPC library (AID 1117329). Further: reference of the scale not given here. Particulars: rat INS-1E insulin secretion, at 10 µM, stronger effect = higher value.
The nature of experiment [3]: growth inhibition of GSK3B-pretreated HCT116 cells – cell-based, CellTiter-Glo, 0.2 to 20 µM (AID 1117336;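 active means compounds lowering colon cancer cell viability after pretreatment blocking the GSK3B kinase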). Particulars: HCT116 viability after GSK3B inhibitor, at 20 µM, stronger effect = higher value.
A short description of experiment [4]: inhibition of endothelial tube formation, primary screen, imaging, VEGF stimulated, CD31 staining, tube area, NPC library (AID 1117340;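 active means compound that reduces growth-factor-driven endothelial tube area in a mixed cell culture, no cutoff stated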). Particulars: VEGF-stimulated ADSC/ECFC co-culture, at 10 µM, stronger effect = higher value.
A short description of experiment [5]: glucagon-like peptide 1 release enhancers, primary assay, NCI-H716 cell line, NPC library (AID 1117341;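 active means compound raises GLP1 secretion from the human gut endocrine cells, with no numeric limit stated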; further: reference of the scale not given here). As to conditions: NCI-H716 cells, at 10 µM, stronger effect = higher value.
The nature of experiment [6]: HCT116 colon cancer cell growth inhibition, primary screen, CellTiter-Glo luminescence, NPC library (AID 1117342;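 active means compounds that lower survival of HCT116 colon cancer cells in the luminescence readout, no numeric limit stated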). Particulars: at 20 µM (top of the series).
Experiment [7] can be described thus: CellTiter-Glo luminescent readout of SW480 viability loss, NPC library primary (AID 1117343;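 active means compounds that lower viability of the colon cancer cells in the luminescence readout, with no numeric limit stated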). Particulars: CellTiter-Glo luminescence; at 20 µM (top of the series) unless noted.
The nature of experiment [8]: decreased DLD-1 cellular survival, CellTiter-Glo luminescent readout, NPC compound collection, primary HTS (AID 1117346;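 active means compounds that lower survival of DLD-1 colon cancer cells in the luminescence readout, no cutoff given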). As to conditions: DLD-1 viability, CellTiter-Glo luminescence; at 20 µM (top of the series).
For experiment [9], the system named is Aerobactin synthetase IucA (Klebsiella pneumoniae). Nature of the experiment: IucA aerobactin synthetase inhibitors, biochemical, Tocris library, absorbance (AID 1345561; call rule not given here;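 further: 100% = enzyme without compound and 0% = no enzyme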). Particulars: purified IucA enzyme assay, absorbance (OD) read-out; stronger effect = lower value;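 tested at 8 µM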.
Experiment [10] can be described thus: sensitizers of A549 cells to miR-34 induction, primary screen, imaging, A549 dox-inducible miR-34, nuclei and caspase counts (AID 1347080;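 active means compounds whose cell count with miR-34 switched on is under 0.7 times the count with it off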). As to conditions: A549 miR-34 inducible, Hoechst nuclei count, 48 h.
Experiment [11] is described as follows: viability rescue of complex I mutant cybrids, primary screen, cell-based, galactose medium, ATP luminescence (AID 1645843;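 active means z-score of at least 1.8 in each of two replicates, scored against plate mean and spread of sample wells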;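 further: positive z means more ATP and so rescue of galactose-driven cybrid death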). Particulars: complex I mutant cybrid cells, 72 h, stronger effect = higher value.
The nature of experiment [12]: liver-stage malaria parasite growth inhibition, primary screen, cell-based, HepG2, luciferase luminescence, HepG2 viability (AID 624349; in the data active means parasite load remaining mostly below about 12%, no sharp cut-off; inactive means mostly above about 10%;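 further: 100% = mean of DMSO negative control wells on the same plate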). As to conditions: P. berghei liver stage in HepG2, luciferase luminescence, concentration not given here; parasite load remaining: stronger effect = lower value; viability: measured here: HepG2 viability without parasites.
The nature of experiment [13]: growth inhibition of DIPG glioma cells, dose response, cell-based, SU-DIPG-XVII, MIPE5.0, CellTiter-Glo, qHTS (AID 1347060; cut-off not given, nearly all actives have AC50 up to about 26 µM;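 on AC50: cells exposed to compound for 48 hours before viability readout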). As to conditions: SU-DIPG-XVII viability, CellTiter-Glo ATP luminescence.
The nature of experiment [14]: growth inhibition of DIPG glioma cells, dose response, cell-based, SU-DIPG-XIII, MIPE4.0, CellTiter-Glo, qHTS (AID 1347061; cut-off not given, nearly all actives have AC50 up to about 37 µM;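 further: cells exposed to compound for 48 hours before readout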). Particulars: SU-DIPG-XIII viability, CellTiter-Glo ATP luminescence.
The nature of experiment [15]: growth inhibition of DIPG glioma cells, dose response, cell-based, JHH-DIPG-1, MIPE4.0, CellTiter-Glo, qHTS (AID 1347062; cut-off not given, nearly all actives have AC50 up to about 27 µM). Particulars: JHH-DIPG-1 viability, CellTiter-Glo ATP luminescence.
Experiment [16] in a line: viability loss in pontine glioma line – cell-based, SU-DIPG-XXV, MIPE5.0, CellTiter-Glo, qHTS, dose response (AID 1347065; cut-off not given, nearly all actives have AC50 up to about 26 µM;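 further: cells exposed to compound for 48 hours before ATP readout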). As to conditions: CellTiter-Glo ATP luminescence.
A short description of experiment [17]: SU-DIPG-VI glioma cell viability, MIPE4.0 library, CellTiter-Glo luminescence, qHTS (AID 1347066; cut-off not given, nearly all actives have AC50 up to about 30 µM;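 further: cells exposed to compound for 48 hours before readout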). Particulars: CellTiter-Glo ATP luminescence.
Experiment [18] in a line: SU-DIPG-XXV glioma cell viability, MIPE5.0 library, qHTS (AID 1347068; cut-off not given, nearly all actives have IC50 up to about 30 µM;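 on IC50: cells exposed to compound for 48 hours before viability readout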).
Experiment [19] in a line: survival rescue of mitochondrial mutant cells in low glucose, primary screen, MELAS cybrids, Rieske KO mouse fibroblasts, CellTiter-Glo (AID 1508586;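 active means mean z-score across replicates of 1.96 or higher in either the MELAS or the Rieske mutant cell line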;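 further: z relative to plate mean and SD of compound and empty wells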).
Where [20] appears, read: stronger effect = lower value, cell number ratio, induced over uninduced.
The mark [21] stands for this setting: measured here: relative caspase fold change +Dox/-Dox.
Where [22] appears, read: measured here: total cells with miR-34 induction, stronger effect = lower value.
The mark [23] stands for this setting: measured here: total cells without miR-34 induction.

“And” between values parts separate entries of the source, which are not always exact repeats. Identical values can stand only once. Records with an inconclusive call do not appear. The source made the active and inactive calls.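 How the source made its calls, unless noted: active means compound raises insulin release from rat beta cells at 5 mM glucose, no numeric limit stated; inactive means the rest.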

Regarding `COP(=O)(OC)OC(c1ccc(Cl)cc1)P(=O)(OC)OC` (centres undefined), the nuclear beta-catenin stimulation is -1.5% (inactive) in experiment [1] (at 10 µM) and 1.2% in [1] (stimulation, at 2 µM). Besides, the insulin secretion stimulation in [2] is 1.8% (inactive). In experiment [3], the viability decrease is -3.65% (inactive). Besides, the tube area decrease in experiment [4] was -20.8% (inactive). For the same molecule, the GLP1 secretion stimulation in experiment [5] was 1.3% (inactive). Moreover, in experiment [6], the inhibition of viability is -20.4% (inactive). Moreover, the figures for the viability decrease (inhibition) in experiment [7] and in experiment [8] were -1% (inactive) and 1.6% (inactive), respectively. In addition, the remaining activity in experiment [9] was 122% (inactive). Moreover, the fold change in experiment [10] (setting [20]) was 0.979 (inactive); in experiment [10] (setting [21]) it was 1.41. For the same molecule, the cell count in experiment [10] (setting [22]) is 8810; in experiment [10] (setting [23]) it was 8990. Also, in [11], the z-score is -0.085 (inactive).
`COc1cc2c(cc1OC)[C@@H]1CC(=O)[C@@H](CC(C)C)CN1CC2`: the nuclear beta-catenin stimulation in [1] (at 10 µM) is 0.6% (inactive); in [1] (stimulation, at 2 µM), 0.1%. In addition, the insulin secretion stimulation in experiment [2] was -1.9% (inactive). Moreover, the viability decrease in experiment [3] was -9.4% (inactive). For the same molecule, the tube area decrease in experiment [4] was -10% (inactive). In addition, the GLP1 secretion stimulation in experiment [5] is -2.7% (inactive). In experiment [6], the inhibition of viability was 21.4% (inactive). In addition, the viability decrease (inhibition) in [7] is 2.6% (inactive); in experiment [8] it was 5.2% (inactive). For the same molecule, in [9], the remaining activity was 81.5% (inactive). Besides, the fold change in [10] (setting [20]) is 0.993 (inactive); in experiment [10] (setting [21]) it was 1.02. Further, the cell count in experiment [10] (setting [22]) was found to be 8740; in [10] (setting [23]), 8800. Also, the z-score in experiment [11] was 0.105 (inactive).
Take `O=C(O)Cc1ccc(OCCNC[C@H](O)c2ccccc2)cc1`: the nuclear beta-catenin stimulation in experiment [1] (at 10 µM) was 23.3% (inactive); in experiment [1] (stimulation, at 2 µM), -5%. Besides, the insulin secretion stimulation in [2] was 0.6% (inactive). For the same molecule, the viability decrease in experiment [3] is -5.3% (inactive). Further, in experiment [4], the tube area decrease was -9.4% (inactive). The GLP1 secretion stimulation in experiment [5] is -0.5% (inactive). The inhibition of viability in experiment [6] is -1.1% (inactive). The viability decrease (inhibition) in [7] was 8.4% (inactive); in experiment [8], 19.5% (inactive). For the same molecule, the remaining activity in [9] is 103% (inactive). In addition, the fold change in experiment [10] (setting [20]) is 0.89 (inactive); in [10] (setting [21]) it was 2.1. Also, the values for the cell count in experiment [10] (setting [22]) and in experiment [10] (setting [23]) were 8910 and 10000, respectively. Further, in experiment [11], the z-score is 0.015 (inactive).
Turning to `COC(=O)C1=C(C)NC(C)=C(C(=O)OCCCN2CCC(c3ccccc3)(c3ccccc3)CC2)C1c1cccc([N+](=O)[O-])c1` (centres undefined), the parasite load remaining in [12] is 29% (inactive). This molecule yielded a viability in [12] of 90.5%. For the same molecule, the nuclear beta-catenin stimulation is -0.8% (inactive) in experiment [1] (at 10 µM) and 9.4% in experiment [1] (stimulation, at 2 µM). Moreover, the insulin secretion stimulation in experiment [2] is -1.1% (inactive). Further, the viability decrease in [3] is 110% (active). Also, the tube area decrease in experiment [4] is 109% (active). Moreover, the GLP1 secretion stimulation in experiment [5] is -3.2% (inactive). Further, the inhibition of viability in experiment [6] was 112% (active). Besides, the viability decrease (inhibition) in experiment [7] is 134% (active); in [8] it was 101% (active). Further, the AC50 in [13] was 10.5 µM (active); in experiment [16], 8.33 µM (active). For the same molecule, the outcome in [14], in experiment [15] and in experiment [17] was inactive. Moreover, in experiment [18], the IC50 was 7.42 µM (active). In addition, the fold change in experiment [10] (setting [20]) is 1.31 (inactive) and 0.96 (inactive); in experiment [10] (setting [21]), 0.733 and 0.821. The cell count in experiment [10] (setting [22]) was 498 and 6520; in experiment [10] (setting [23]), 380 and 6800. Moreover, the z-score in experiment [19] (MELAS cybrid survival, CellTiter-Glo 48 h, stronger effect = higher value) was -1.1 (inactive); in experiment [19] (Rieske KO mouse fibroblast survival, CellTiter-Glo 72 h), -0.158; in [11] it was -2.25 (inactive).
In the case of `Nc1ccn(C[C@@H](CO)OCP(=O)(O)O)c(=O)n1`, the nuclear beta-catenin stimulation was 1.2% (inactive) in experiment [1] (at 10 µM) and 0.4% in experiment [1] (stimulation, at 2 µM). Moreover, the insulin secretion stimulation in [2] was 1.05% (inactive). In addition, the viability decrease in [3] is 22.7% (inactive). For the same molecule, the tube area decrease in [4] was -2.6% (inactive). In [5], the GLP1 secretion stimulation was 0.9% (inactive). In [6], the inhibition of viability is 14.9% (inactive). The viability decrease (inhibition) in experiment [7] is 109% (active); in experiment [8], 2.8% (inactive). The outcome in [13], in experiment [14], in experiment [15], in experiment [16], in experiment [17] and in experiment [18] was inactive.

These data come from PubChem BioAssay.
